# Experimental data published in PubChem BioAssay (NCI).
# The panel holds about 79,000 compounds, 15% with a hit somewhere; the sample as a whole holds those more often. Unmarked numbers belong to inactive results. Activity calls are given as the source filed them. No stated cut-off is given here; in the data, active means growth inhibition above about 70%; inactive means the rest.
# Test: NCI Yeast Anticancer Drug Screen. Data for the mec2-1 strain (AID 157)
# Conditions: S. cerevisiae mec2-1 strain, at 50.0 µM, active compounds read high
# How it was run: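 Using mec2-1 yeast: add compound, measure growth, express inhibition versus vehicle-treated cultures.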
row,Structure (SMILES),growth inhibition
1,CC(C)c1ccc2c(c1)CC[C@@H]1[C@](C)(CO)CCC[C@]21C,89.8% (active)
2,O=c1c2ccccc2ncn1Cc1ccccc1[N+](=O)[O-],-9.1%
3,O=C(NO)C(=O)Nc1cc(Cl)ccc1Cl,73% (active)
4,CCCCCCCCCCCCOC(=O)C[n+]1cccc(C(=O)Nc2ccccc2)c1,99.4% (active)
5,O=C1C=CC(=O)c2ccc(=O)ccc21,-1.45%
6,Cn1c(=O)nc2n(-c3ccc(Cl)cc3)c3cc(Cl)ccc3nc-2c1=O,24.1%
7,Clc1ccc(CN2COc3c(ccc4ccccc34)C2)cc1,59.8%
8,C1CCN(c2nc(N3CCOCC3)c3[nH]c(N4CCCCC4)nc3n2)CC1,35.4%
9,O=C1c2ccccc2-c2cc([N+](=O)[O-])c([N+](=O)[O-])cc21,98.6% (active)
10,CCC[CH2][Sn]([CH2]CCC)([O]C(=O)Cc1ccc(F)cc1)[O]C(=O)Cc1ccc(F)cc1,81.5% (active)
11,ClCc1ccc2oc3ccccc3c2c1,17.1%
12,O=C1Oc2ccccc2C(=O)/C1=C/N1C(=O)/C(=C/c2ccc([N+](=O)[O-])cc2)SC1=S,90% (active)
13,COC1=CC(=O)c2ncc(Cl)cc2C1=O,95.5% (active)
14,CN(C)c1ccc(C(c2ccc(N(C)C)cc2)c2ccc3c(c2)OCO3)cc1,94% (active)
15,CC(C)(C)OC(=O)CSC#N,66.2%
16,CN=c1ss/c(=N\C(=S)N(C)C)n1-c1ccccc1,-7.45%
17,CCCCCCCCCCCCCCCBr,49.6%
18,O=c1c2ccccc2[nH]c2c1[nH]c1ccccc12,-11.7%
19,COc1cc(/C=C/c2cc[n+](C)cc2)ccc1O,31.7%
20,COc1cc(C2c3cc4c(cc3C(OC3CCCCO3)C3COC(=O)C23)OCO4)cc(OC)c1OC (stereo not drawn),18.6%

row,Structure (SMILES),growth inhibition
1,O=S(=O)(N/N=C/c1ccc(Cl)cc1Cl)c1ccccc1,-10.3%
2,Cc1ccc(C(=O)/C(Cl)=N/O)cc1,99.1% (active)
3,Cc1ccnc(NS(=O)(=O)c2ccc(N=Cc3c4ccccc4nc4cc(Cl)ccc34)cc2)n1,99.2% (active)
4,COc1cc(CCN=Cc2cc(Cl)cc(Cl)c2O)c([N+](=O)[O-])cc1OC,69.5%
5,COc1ccc(C(C)c2cc3c(cc2OC/C(C)=N/NC(N)=O)OCO3)cc1 (stereo not drawn),71.6% (active)
6,C/C(CCC1CCc2ccccc2C1)=N\NC(N)=O (stereo not drawn),12.3%
7,Cc1nc(C(N)=S)sc1C(=O)CC(=O)C(=O)Nc1nc2ccccc2[nH]1,23.1%
8,Clc1ccc([O][In]([O]c2ccc(Cl)cn2)[O]c2ccc(Cl)cn2)nc1,72% (active)
9,Cc1ccc(S(=O)(=O)C(=S)Sc2ccccc2)cc1,39.5%
10,Fc1ccc2[nH]ccc2c1,28.8%
11,C(=C/c1ccccc1)/C=N/Nc1ccccc1,9.7%
12,O=S1(=O)CC2C1C1(Cl)OC2(Cl)c2ccccc21 (stereo not drawn),-9.25%
13,CCCNC(=O)C(=O)NNc1ccccc1,59.1%
14,C/C(=N/O)c1cccc(C(F)(F)F)c1,14.3%
15,COC1=CC(=O)c2c(O)c3c(c(O)c2C1=O)OC1(Oc2c(cc4cc(C)oc(=O)c4c2O)CC1O)C3O (stereo not drawn),92.5% (active)
16,CC(C)C1/C(=N/O)CC(c2ccccc2)N(N=O)C1c1ccccc1 (stereo not drawn),93% (active)
17,Cc1c(N)nc(C2CC(=O)N2CC(N)C(N)=O)nc1C(=O)NC(C(=O)NC(C)C(O)C(C)C(=O)NC(C(=O)NCCc1nc(-c2nc(C(=O)NCCCNC3CCCC3)cs2)cs1)C(C)O)C(OC1OC(CO)C(O)C(O)C1OC1OC(CO)C(O)C(OC(N)=O)C1O)c1cnc[nH]1 (stereo not drawn),93.3% (active)
18,CCOC(=O)C1(Br)CCN(S(=O)(=O)c2ccc(C)cc2)c2ccccc2C1=O (stereo not drawn),98% (active)
19,O=C(C[n+]1ccccc1)c1ccc2ccc3ccc(Cl)cc3c2c1,32%

# Test: NCI Yeast Anticancer Drug Screen. Data for the sgs1 mgt1 strain (AID 161);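 further: 0% = growth of cultures given vehicle only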
# Conditions: S. cerevisiae sgs1 mgt1 strain, at 5.0 µM (retest, dose inferred, filed as 0.5), active compounds read high
# How it was run: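 Compounds are added to genetically altered yeast, and growth is compared with cultures given vehicle alone to give percent inhibition.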
row,Structure (SMILES),growth inhibition
1,CC(C)c1ccc2c(c1)CC[C@@H]1[C@](C)(CO)CCC[C@]21C,0%
2,O=c1c2ccccc2ncn1Cc1ccccc1[N+](=O)[O-],0%
3,O=C(NO)C(=O)Nc1cc(Cl)ccc1Cl,-3%
4,CCCCCCCCCCCCOC(=O)C[n+]1cccc(C(=O)Nc2ccccc2)c1,95% (active)
5,O=C1C=CC(=O)c2ccc(=O)ccc21,38%
6,Cn1c(=O)nc2n(-c3ccc(Cl)cc3)c3cc(Cl)ccc3nc-2c1=O,9%
7,Clc1ccc(CN2COc3c(ccc4ccccc34)C2)cc1,13%
8,C1CCN(c2nc(N3CCOCC3)c3[nH]c(N4CCCCC4)nc3n2)CC1,2%
9,O=C1c2ccccc2-c2cc([N+](=O)[O-])c([N+](=O)[O-])cc21,21%
10,CCC[CH2][Sn]([CH2]CCC)([O]C(=O)Cc1ccc(F)cc1)[O]C(=O)Cc1ccc(F)cc1,27%
11,ClCc1ccc2oc3ccccc3c2c1,-12%
12,O=C1Oc2ccccc2C(=O)/C1=C/N1C(=O)/C(=C/c2ccc([N+](=O)[O-])cc2)SC1=S,22%
13,COC1=CC(=O)c2ncc(Cl)cc2C1=O,-9%
14,CN(C)c1ccc(C(c2ccc(N(C)C)cc2)c2ccc3c(c2)OCO3)cc1,97% (active)
15,CC(C)(C)OC(=O)CSC#N,9%
16,CN=c1ss/c(=N\C(=S)N(C)C)n1-c1ccccc1,13%
17,CCCCCCCCCCCCCCCBr,-10%
18,O=c1c2ccccc2[nH]c2c1[nH]c1ccccc12,5%
19,COc1cc(/C=C/c2cc[n+](C)cc2)ccc1O,-18%
20,COc1cc(C2c3cc4c(cc3C(OC3CCCCO3)C3COC(=O)C23)OCO4)cc(OC)c1OC (stereo not drawn),-10%

row,Structure (SMILES),growth inhibition
1,O=S(=O)(N/N=C/c1ccc(Cl)cc1Cl)c1ccccc1,10%
2,Cc1ccc(C(=O)/C(Cl)=N/O)cc1,13%
3,Cc1ccnc(NS(=O)(=O)c2ccc(N=Cc3c4ccccc4nc4cc(Cl)ccc34)cc2)n1,41%
4,COc1cc(CCN=Cc2cc(Cl)cc(Cl)c2O)c([N+](=O)[O-])cc1OC,53%
5,COc1ccc(C(C)c2cc3c(cc2OC/C(C)=N/NC(N)=O)OCO3)cc1 (stereo not drawn),41%
6,C/C(CCC1CCc2ccccc2C1)=N\NC(N)=O (stereo not drawn),1%
7,Cc1nc(C(N)=S)sc1C(=O)CC(=O)C(=O)Nc1nc2ccccc2[nH]1,13%
8,Clc1ccc([O][In]([O]c2ccc(Cl)cn2)[O]c2ccc(Cl)cn2)nc1,-1%
9,Cc1ccc(S(=O)(=O)C(=S)Sc2ccccc2)cc1,10%
10,Fc1ccc2[nH]ccc2c1,5%
11,C(=C/c1ccccc1)/C=N/Nc1ccccc1,-53%
12,O=S1(=O)CC2C1C1(Cl)OC2(Cl)c2ccccc21 (stereo not drawn),2%
13,CCCNC(=O)C(=O)NNc1ccccc1,10%
14,C/C(=N/O)c1cccc(C(F)(F)F)c1,-64%
15,COC1=CC(=O)c2c(O)c3c(c(O)c2C1=O)OC1(Oc2c(cc4cc(C)oc(=O)c4c2O)CC1O)C3O (stereo not drawn),97% (active)
16,CC(C)C1/C(=N/O)CC(c2ccccc2)N(N=O)C1c1ccccc1 (stereo not drawn),3%
17,Cc1c(N)nc(C2CC(=O)N2CC(N)C(N)=O)nc1C(=O)NC(C(=O)NC(C)C(O)C(C)C(=O)NC(C(=O)NCCc1nc(-c2nc(C(=O)NCCCNC3CCCC3)cs2)cs1)C(C)O)C(OC1OC(CO)C(O)C(O)C1OC1OC(CO)C(O)C(OC(N)=O)C1O)c1cnc[nH]1 (stereo not drawn),96% (active)
18,CCOC(=O)C1(Br)CCN(S(=O)(=O)c2ccc(C)cc2)c2ccccc2C1=O (stereo not drawn),-7%
19,O=C(C[n+]1ccccc1)c1ccc2ccc3ccc(Cl)cc3c2c1,3%
